Among the data in PubChem BioAssay AID2391 (Southern Research Specialized Biocontainment Screening …, 2010) are CPE inhibition values, retold here.

Screen size: about 310,000 compounds; about 410 (0.13%) were called active. About 2% were inconclusive and are not listed. These entries were drawn from the full list. Results with a measured potency or affinity are listed apart. Values without a mark were called inactive. The rule behind the calls is not given here.

The nature of this test: RSV antiviral activity via CPE protection, HEp-2 cells, primary 10 µM value included (AID 2391). Particulars: RSV-induced CPE inhibition, at 10 µM, hits give high values.
As for `Cc1c(C(=O)O)oc2ccc3c(c12)C(O)CC(C)(C)O3` (stereo unspecified), the CPE inhibition is 1.72%.

Regarding `CN(CC(=O)Nc1ccccc1Cl)C(=O)c1cc(C2CC2)nn1-c1ccccc1`, the CPE inhibition is 1.34%.

For `CCc1ccccc1NC(=O)CN(C)C(=O)c1cc(C2CC2)nn1-c1ccccc1`, the CPE inhibition is 0.49%.

In the case of `O=C(O)c1cc(C2CC2)nn1-c1ccccc1`, the CPE inhibition is -0.32%.

Turning to `CCc1ccccc1NC(=O)CNC(=O)c1cc(C2CC2)nn1-c1ccccc1`, the CPE inhibition is -0.83%.

In the case of `CCN(CC(=O)Nc1c(F)cccc1F)C(=O)C1CCN(C(=O)Nc2ccccc2)CC1`, the CPE inhibition was 0.36%.

For `O=C(NC1CCCC1)C1CC(=O)N(c2ccccc2)C1` (stereo unspecified), the CPE inhibition was 1.22%.

`CS(=O)(=O)c1ccc(C(=O)OCC(=O)Nc2cccc(S(=O)(=O)N3CCCC3)c2)cc1`: the CPE inhibition was 1.77%.

Regarding `O=C(CSc1nccn(-c2ccc(Br)cc2)c1=O)Nc1ccccc1F`, the CPE inhibition is 0.04%.

For the compound `CSc1nc(Oc2ccc(C)cc2)cc(C(F)(F)F)n1`, the CPE inhibition is 0.19%.

With `CCNC(=S)N1CCN(c2nc(-c3ccc(F)cc3)cs2)CC1`, the CPE inhibition is 2.45%.

As to `O=C(c1ccc(-c2ccccc2Cl)o1)N1CCN(S(=O)(=O)c2cccs2)CC1`, the CPE inhibition is 0.24%.

On to `CCOC(=O)[C@H]1[C@H]2COc3cc(OC)ccc3[C@@H]2N2C(=O)CN(Cc3ccc(OC)cc3)C(=O)[C@@]12C`, for which the CPE inhibition is 2.03%.

Consider `COc1ccc(NC(=S)NCCN2CCC(C)CC2)cc1Cl`, for which the CPE inhibition was -1.89%.

As for `CC(C)OCCCNC(=O)c1ccc2c(c1)NC(=O)c1ccccc1S2`, the CPE inhibition is 3.89%.

On to `COc1ccc(C(=O)c2coc3ccc(OC(C)=O)cc23)cc1`, for which the CPE inhibition is 4.53%.

`COc1ccc2occ(C(C)=O)c2c1`: the CPE inhibition was 0.49%.

Consider `CN1C=C(C(F)(F)F)C=C/C1=C(\C#N)c1nnc2n1CCCCC2`, for which the CPE inhibition was 1.8%.

For `COc1ccc(C2CCCN2C(=O)Nc2ccccc2)cc1OC` (stereo unspecified), the CPE inhibition was 2.18%.

For `COc1ccc(CNC(=O)CCCn2nc(C)n3ccnc3c2=O)cc1`, the CPE inhibition is 1%.

Take `C=Cn1cc[n+](CC(=O)c2cccs2)c1`: the CPE inhibition was 0.58%.

Consider `COc1ccc2[nH]cc(C(=O)CN3CCC(C)CC3)c2c1`, for which the CPE inhibition is 0.91%.

As for `COc1ccc2[nH]cc(C(=O)CN3CCCCC3)c2c1`, the CPE inhibition was -0.42%.

Take `O=C1CCCN1c1ccc(C(=O)N(Cc2nnc(-c3ccc(Cl)cc3)o2)C2CC2)cc1`: the CPE inhibition was 1.99%.

On to `O=C(c1ccc(Cl)c(S(=O)(=O)N2CCOCC2)c1)N(Cc1nnc(-c2ccccc2Cl)o1)C1CC1`, for which the CPE inhibition is 14.6%.

As to `CC(C)CCOC(=O)C(C)Sc1n[nH]c(=O)[nH]c1=O` (stereo unspecified), the CPE inhibition is 8.79%.

As to `O=C(O)c1ccc(NC(=S)NC(=O)c2ccc(-c3ccc(Br)cc3)o2)cc1`, the CPE inhibition is 10.7%.

Consider `COC(=O)c1ccccc1NC(=O)c1ccc(-c2ccc(Br)cc2)o1`, for which the CPE inhibition was 4.75%.

Consider `Cc1c(NC(=S)NC(=O)c2ccc(-c3ccc(Cl)cc3)o2)cccc1C(=O)O`, for which the CPE inhibition is 53.5%.

Consider `Cc1cc(O)c(NC(=S)NC(=O)c2ccc(-c3ccc(Cl)cc3)o2)cc1C`, for which the CPE inhibition is 11.3%.

With `Cc1ccc(NC(=S)NC(=O)c2ccc(-c3ccc(Cl)cc3)o2)c(O)c1`, the CPE inhibition was 1.42%.

As to `O=C(NC(=S)Nc1ccccc1O)c1ccc(-c2ccc(Cl)cc2)o1`, the CPE inhibition was -1.25%.

As for `O=C(N/C(=C/c1cccc([N+](=O)[O-])c1)C(=O)N1CCCCC1)c1ccco1`, the CPE inhibition was -0.57%.

With `Cc1ccc(S(=O)(=O)NC(C)(C)CN2CCNCC2)cc1`, the CPE inhibition is -0.5%.

Consider `O=C(CCCCCN1C(=O)c2cccc3cccc(c23)C1=O)N1CCOCC1`, for which the CPE inhibition is 2.04%.

As for `CCCc1c(NC(=O)Nc2ccc(F)cc2)cnn1-c1ccc(Cl)cc1`, the CPE inhibition is 4.89%.

Consider `CCCc1c(C(=O)Nc2ccc(F)cc2)cnn1-c1ccccc1`, for which the CPE inhibition is 3.97%.

For the compound `O=C(c1ccco1)N1CCN(c2ccccc2F)CC1`, the CPE inhibition was 0.67%.

With `CNC(=O)N1c2ccccc2C=Cc2ccccc21`, the CPE inhibition was 0.96%.

Regarding `CCN(CC)C(=O)N1c2ccccc2Sc2ccccc21`, the CPE inhibition was 11.5%.

Regarding `COc1cc(NC(=S)NC(=O)c2c(OC)cccc2OC)ccc1NC(=O)c1cccs1`, the CPE inhibition is 2.67%.

Regarding `COc1cccc(C(=O)Nc2cc(NC(=O)c3cccs3)ccc2C)c1`, the CPE inhibition is 10.5%.

Take `Cc1ccc(NC(=O)c2cccs2)cc1NC(=O)c1ccccc1Cl`: the CPE inhibition was 2.07%.

For `COc1cc(NC(=S)NC(=O)c2cc(C)cc(C)c2)ccc1NC(=O)c1cccs1`, the CPE inhibition is 7.54%.

For the compound `CCCCN(C)CCNC(=O)c1cn(C)c(=O)c2c1c1ccccc1n2C`, the CPE inhibition was 1.07%.

Regarding `COc1ccc(OC)c(C2C(C#N)=C(N)N(N(C)C)C3=C2C(=O)CC(C)(C)C3)c1` (stereo unspecified), the CPE inhibition was 1.69%.

Regarding `Nc1ccc2nc(SCC(=O)N3CCOCC3)sc2c1`, the CPE inhibition is 0.05%.

Turning to `CCN(CC)CCNC(=O)c1ccc(NC(=O)Cc2ccccc2F)cc1`, the CPE inhibition is -0.24%.

For the compound `COc1ccc(Cl)cc1NC(=O)NCc1cccnc1`, the CPE inhibition was 2.51%.

On to `Nc1nnnn1/N=C/c1ccc(Br)cc1`, for which the CPE inhibition was 7.9%.

In the case of `Nc1nnnn1/N=C/c1ccc(F)cc1`, the CPE inhibition was 1.72%.

As for `O=C(COc1ccccc1[N+](=O)[O-])OCCCOC(=O)COc1ccccc1[N+](=O)[O-]`, the CPE inhibition is 0.68%.

For the compound `CCN1/C(=C2\C(=O)N(C)C(=S)N2c2ccccc2)C=Cc2ccccc21`, the CPE inhibition was 1.96%.

Turning to `CC1(C)Cc2cccc(OCC(=O)Nc3cccnc3)c2O1`, the CPE inhibition is 0.28%.

As to `CC1(C)Cc2cccc(OCC(=O)Nc3nccs3)c2O1`, the CPE inhibition was 1.37%.

Consider `COc1ccc(C)cc1Nc1n[n+](-c2ccccc2)c(-c2cc(OC)c(OC)cc2Br)s1`, for which the CPE inhibition was 13.7%.

With `COC(=O)c1cc(NS(=O)(=O)c2ccc(NCc3cccnc3)c([N+](=O)[O-])c2)cc(C(=O)OC)c1`, the CPE inhibition is 1.44%.

In the case of `COc1ccccc1NC(=O)N1CCN(c2ccc3nnc(-c4ccc(F)cc4)n3n2)CC1`, the CPE inhibition is 20.8%.

As to `CCSc1ccccc1C(=O)N1CCC2(CC1)CC(=O)c1ccccc1O2`, the CPE inhibition is 2.51%.

Regarding `Cc1ccccc1NC(=O)COc1cccc2c1CCNC2=O`, the CPE inhibition was -2.82%.

Turning to `COc1cccc(NC(=O)COc2cccc3c2CCNC3=O)c1`, the CPE inhibition was -2.16%.
